Screens from PubChem.
Dicer inh = blocks human Dicer maturation of pre-miR-21; cat-ELCCA pre-miR-21 Dicer processing, chemiluminescence; hits give high values; z-score at 25 µM; 47,000 compounds, 6% hits; AID 1347074; in the data active means z-score above about 3, passing the limit was not always enough;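 further: higher signal means more uncleaved substrate so more Dicer inhibition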
Target sequence (Q9UPY3 whole entry, looked up): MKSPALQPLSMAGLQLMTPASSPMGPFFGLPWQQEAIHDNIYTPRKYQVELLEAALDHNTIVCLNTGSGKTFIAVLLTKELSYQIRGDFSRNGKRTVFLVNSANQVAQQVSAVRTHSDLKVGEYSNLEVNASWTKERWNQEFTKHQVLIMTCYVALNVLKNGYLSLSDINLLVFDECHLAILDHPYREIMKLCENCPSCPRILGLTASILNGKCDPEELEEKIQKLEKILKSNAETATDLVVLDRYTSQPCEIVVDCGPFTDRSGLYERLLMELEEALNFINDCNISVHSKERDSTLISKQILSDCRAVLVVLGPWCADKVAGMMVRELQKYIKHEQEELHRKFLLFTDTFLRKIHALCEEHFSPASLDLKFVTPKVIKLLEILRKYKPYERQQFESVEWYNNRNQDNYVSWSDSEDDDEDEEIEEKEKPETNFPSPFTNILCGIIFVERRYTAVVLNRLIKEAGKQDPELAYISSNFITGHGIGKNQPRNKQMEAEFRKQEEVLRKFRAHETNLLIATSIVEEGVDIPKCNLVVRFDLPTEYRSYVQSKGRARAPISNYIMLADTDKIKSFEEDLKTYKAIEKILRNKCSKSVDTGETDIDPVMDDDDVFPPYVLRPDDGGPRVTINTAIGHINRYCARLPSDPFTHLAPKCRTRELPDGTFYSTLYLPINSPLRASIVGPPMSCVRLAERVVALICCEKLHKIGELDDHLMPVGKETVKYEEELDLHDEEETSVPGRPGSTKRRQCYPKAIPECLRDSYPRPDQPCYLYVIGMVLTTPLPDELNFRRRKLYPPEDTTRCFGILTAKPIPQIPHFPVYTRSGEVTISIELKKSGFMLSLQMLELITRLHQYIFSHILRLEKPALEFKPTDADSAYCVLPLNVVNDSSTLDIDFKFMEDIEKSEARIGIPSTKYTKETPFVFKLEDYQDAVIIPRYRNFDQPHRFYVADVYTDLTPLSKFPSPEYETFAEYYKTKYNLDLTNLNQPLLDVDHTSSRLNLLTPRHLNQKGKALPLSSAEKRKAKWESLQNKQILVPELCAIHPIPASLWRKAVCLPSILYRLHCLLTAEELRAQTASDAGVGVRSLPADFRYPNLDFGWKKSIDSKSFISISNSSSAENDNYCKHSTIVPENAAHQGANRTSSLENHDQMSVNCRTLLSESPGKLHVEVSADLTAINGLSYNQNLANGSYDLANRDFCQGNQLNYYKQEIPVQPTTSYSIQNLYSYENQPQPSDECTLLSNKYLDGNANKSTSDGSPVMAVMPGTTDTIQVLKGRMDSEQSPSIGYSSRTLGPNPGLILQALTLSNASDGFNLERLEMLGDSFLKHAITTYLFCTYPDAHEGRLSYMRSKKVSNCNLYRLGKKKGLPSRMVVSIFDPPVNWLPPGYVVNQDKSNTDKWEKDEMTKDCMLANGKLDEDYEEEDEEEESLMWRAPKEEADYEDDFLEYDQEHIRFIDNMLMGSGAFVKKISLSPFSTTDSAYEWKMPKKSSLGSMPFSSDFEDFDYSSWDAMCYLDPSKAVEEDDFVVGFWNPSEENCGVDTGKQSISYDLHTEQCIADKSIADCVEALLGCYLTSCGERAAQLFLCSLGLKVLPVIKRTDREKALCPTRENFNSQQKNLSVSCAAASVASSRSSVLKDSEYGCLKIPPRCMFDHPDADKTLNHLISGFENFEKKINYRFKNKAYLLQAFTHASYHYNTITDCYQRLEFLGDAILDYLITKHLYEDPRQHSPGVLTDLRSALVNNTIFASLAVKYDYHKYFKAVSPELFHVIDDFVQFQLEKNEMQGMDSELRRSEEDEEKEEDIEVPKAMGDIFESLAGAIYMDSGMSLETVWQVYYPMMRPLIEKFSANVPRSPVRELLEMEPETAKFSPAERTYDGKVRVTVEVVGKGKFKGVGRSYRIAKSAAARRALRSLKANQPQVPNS
Of the large screens only hits and unclear results are named; the others gave an inactive call. This excerpt belongs to a sample that is enriched for hits.

COc1ccc(C2CC(=O)C3=C(C2)Nc2ccccc2NC3c2ccccc2Cl)cc1OC (stereo not given)	none
O=C(Nc1nc(-c2ccccc2)cs1)c1ccc(Cl)cc1	none
CCC(C)OC(=O)C(C)Oc1ccc2c(=O)c(Oc3cccc(C)c3)coc2c1 (stereo not given)	none
COc1ccc(/C=C/c2nn3c(-c4ccccc4Cl)nnc3s2)cc1	none
CC(C)N(Cc1ccc(N(C)C)cc1)S(=O)(=O)c1ccccc1[N+](=O)[O-]	none
CC(=O)c1ccc(NC(=O)CN2CCN(CC(=O)Nc3ccc(C(C)=O)cc3)CC2)cc1	none
CC1(C)CC(=O)c2c(SCc3ccc(Cl)cc3)sc(C#N)c2C1	none
Cc1oc(C(C)(C)C)cc1C(=O)/C(C#N)=C/Nc1ccc(Cl)cn1	none
CC(C)c1ccc(Nc2nnns2)cc1	Dicer inh 6.83
CC(C)(C)c1csc(NC(=O)Nc2ccc(Cl)cc2)n1	none
CC1=CC(C)C2(CO)COC(c3ccc4c(c3)OCO4)C1C2C (stereo not given)	none
Cc1ccccc1Cn1c(-c2nonc2N)nc2ccccc21	none
CSc1ccc(C2Nc3ccccc3NC3=C2C(=O)CC(c2ccccc2)C3)cc1 (stereo not given)	none
O=[N+]([O-])c1ccc(N/N=C2\CCSc3ccc(Cl)cc32)cc1	none
Cc1ccc(/C=C/c2noc(-c3ccccc3O)n2)o1	none
CCCSC1=C(C#N)C(c2ccc(CC)cc2)CC(=O)N1 (stereo not given)	none
N#CC1=C(Nc2ccccc2Cl)SC(c2ccncc2)NC1=O (stereo not given)	none
CCCN1C(=O)C(O)(CC(=O)c2ccc(C)cc2)c2ccccc21 (stereo not given)	none
O=S(=O)(c1ccccc1)c1ccc(S(=O)(=O)N2CCN(C3c4ccccc4-c4ccccc43)CC2)s1	Dicer inh 3.4
Cc1ccc(OCc2nc(-c3ccccc3)no2)cc1C	none
COc1cccc(-c2nc(-c3ccccc3)no2)c1	none
CN(C)/C=C(\C#N)c1nc2ccccc2s1	none
CCOC(=O)c1c(C)noc1-c1csc(Nc2c(C)cc(C)cc2C)n1	none
CN(CCc1ccccn1)C(=O)Nc1ccccc1	none
CN1CN=C(SCc2ccccc2Cl)NC1	none
COc1ccc(C2OCCCO2)c(Cl)c1OC	none
CCCCCCCCC(=O)Nc1nc2c(s1)CCc1ccccc1-2	none
Cn1nc(-c2ccc(S(=O)(=O)NCC(=O)NNS(=O)(=O)c3ccc(Cl)cc3)s2)cc1C(F)(F)F	none
O=c1c(Cl)c(N2CCOCC2)cnn1-c1cnc2ccccc2n1	none
Nc1ccn([C@@H]2O[C@H](CO)[C@@H](O)C2(F)F)c(=O)n1	none
Oc1cc2c(cc1C(c1ccc(C(F)(F)F)cc1)N1CCOCC1)OCO2 (stereo not given)	Dicer inh 6.47
CCOC(=O)CN1C(=O)C(=O)c2ccccc21	Dicer inh 4.6
COc1cc(C2C(C(=O)OC3CCCCC3)=C(C)NC3=C2C(=O)CC(C)(C)C3)ccc1O (stereo not given)	none
Cc1ccc(-n2nnc(-c3ccc(Cl)c(Cl)c3)n2)cc1	none
N=C(N)SCc1ccccc1Cl	none
O=C(CSc1nc2ccccc2nc1N1CCOCC1)N1CCN(c2ccccc2)CC1	none
O=C(NCCCn1ccnc1)c1cc2n(n1)C(C(F)(F)F)CC(c1ccc(Cl)cc1)N2 (stereo not given)	none
O=c1c(Sc2c(Cl)cccc2Cl)c(Sc2c(Cl)cccc2Cl)c1=O	none
FC(F)(F)c1cc(-c2ccncc2)nc2c(-c3cccc(Cl)c3)cnn12	none
Cc1ccc(NC(=S)Nc2ccc(C)cc2C)c(C)c1	none
CN(c1cnn(-c2ccc(Cl)cc2Cl)c(=O)c1Cl)N1CC(C)(C)C1=O	none
c1ccc(-c2csc(NN=C3C4CC5CC(C4)CC3C5)n2)cc1	none
CC(C)(C)NC(=O)c1cc2ccccc2o1	Dicer inh 4.2
COC(=O)NNc1ncccc1C(F)(F)F	none
N#Cc1c(NCc2cccnc2)ccc([N+](=O)[O-])c1NCc1cccnc1	none
CSc1ccc(C2Nc3ccccc3-c3cc(C)nn32)cc1 (stereo not given)	Dicer inh 4.75
O=C(O)c1ccccc1C(=O)c1ccc(-c2ccccc2)cc1	none
O=C(CCSc1nc(-c2ccco2)cc(C(F)(F)F)n1)NC1CC1	none
Cc1nnc(SCC(=O)n2c(C)c(C)c3ccccc32)s1	none
C=CCn1cnc2sc(-c3ccccc3)cc2c1=O	none
CCOC(=O)N1CCC(NC(=O)c2cc(C)cc(C)c2)CC1	none
O=c1[nH]c2ccc(Nc3nc4ccccc4nc3NS(=O)(=O)c3ccc(Cl)cc3)cc2[nH]1	none
CC(C)NC(=O)CSc1nnc(-c2ccc3ncccc3c2)n1C	Dicer inh 3.1
O=c1oc(Nc2ccccc2)nc2ccccc12	Dicer inh 3.6
COc1ccc(C(=O)NNS(=O)(=O)c2cccs2)cc1OC1CCCC1	none
CCn1nc2n(c1=O)-c1ccccc1OC2	none
Cc1ccc(C2CC(C(F)(F)F)n3nc(C(=O)NC(C)C)cc3N2)cc1 (stereo not given)	none
O=C1COCC(=O)N1CCc1c[nH]c2ccccc12	none
CCCCn1c(NCc2ccco2)nc2ccccc21	none
CCOc1ccccc1C1Nc2ccccc2-c2cc(C)nn21 (stereo not given)	none
COCCCNC1=C(C#N)C(=O)NC(c2ccc(O)c(OC)c2)S1 (stereo not given)	none
CCn1ccnc1C(O)c1ccc(C)cc1 (stereo not given)	Dicer inh 3.1
O=C(OCc1ccc(Cl)cc1)c1cnc(NNC(=O)C(F)(F)F)nc1C(F)(F)F	Dicer inh 3.4
COc1ccc2c(=O)c(Oc3ccccc3Br)coc2c1	Dicer inh 4.7
CC1=C(C(=O)OCc2ccccc2)C(c2ccc(OCc3ccccc3)cc2)n2ncnc2N1 (stereo not given)	Dicer inh 3.1
Cc1sc(-c2c(F)cccc2F)nc1O	none
Cc1onc(-c2ccccc2)c1C(=O)NNC(=O)c1ccc(-n2c(C)ccc2C)cc1	Dicer inh 3.1
COc1cc(C#N)c2ccc3ccccc3c2c1	none
c1ccc(-n2ncc3c(NC4CCCCC4)ncnc32)cc1	none
O=C(NNc1ccc(-c2csnn2)cc1)c1ccc(Cl)cc1	none
CCCn1c(C)c(C(=O)OCC)c2cc(O)c3ccccc3c21	none
CCOC(=O)c1sc(NC(=O)c2ccco2)nc1C	none
CC1=C(C(=O)OCC(C)C)C(c2ccccc2)C2=C(CC(c3ccccc3)CC2=O)N1 (stereo not given)	Dicer inh 3.6
Cc1cc(NC(=O)CSc2nc(-c3ccccc3)c(C#N)c(=O)[nH]2)no1	none
Cc1ccc(/C=C/c2nn3c(-c4ccco4)nnc3s2)cc1C	none
CCN(CC)c1ccc(C2Nc3ccccc3-c3cc(C)nn32)cc1 (stereo not given)	Dicer inh 3.33
CCOC(=O)c1c(C)n(-c2ccccc2)c2ccc(OC(=O)c3cccnc3SCC)cc12	none
O=S(=O)(c1ccc(Cl)cc1)N1CCN(c2cccc(Cl)c2)CC1	Dicer inh 3.09
O=C(CSc1nc2ccccc2nc1N1CCCCC1)N1CCN(c2ccccc2)CC1	Dicer inh 4.9
CCOC(=O)C1=C(O)C(=O)N(C2CCCCC2)C1	none
Cn1c(=O)oc2cc(S(=O)(=O)Nc3ccc(C(=O)O)cc3)ccc21	none
COc1ccc(Cc2nnc(N)o2)cc1OC	none
COC(=O)C1=C(C)NC2=C(C(=O)CC(c3ccccc3)C2)C1c1ccccc1Br (stereo not given)	Dicer inh 7.6
O=C(CO/N=C/c1ccc(Cl)cc1Cl)NNC(=S)Nc1cc(Cl)ccc1Cl	Dicer inh 5.6
Nc1cccc(CCc2nc3cc4ccccc4cc3[nH]2)c1	Dicer inh 6.9
COc1ccc(C2/C(=C(\O)c3ccccc3)C(=O)C(=O)N2CCCn2ccnc2)cc1 (stereo not given)	none
